Screens from PubChem BioAssay.
The list is not random: actives were taken first. Their share in the collection is about 1.3%.
NR5A2 inv ag: inverse agonists of human LRH-1 (NR5A2). O00482. HEK293T StAR-luciferase reporter, LRH-1 transfected, 24 h. inhibition, % at 3.6 µM. 360,000 tested, 0.13% active;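 active = inhibition above the mean inhibition of all tested compounds plus 3 SD, cut at about 73% in these data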
NCOA2 inhibitor: human SRC2 (NCOA2) inhibition; inhibition, % at 9 µM; AID 651957; HEK293 GAL4-SRC2 luciferase reporter, luminescence; 370,000 tested, 0.17% active; Q15596;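 active = inhibition above the mean inhibition of all tested compounds plus 3 SD, set per campaign, cut at about 52% in these data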
NCOA3 inh: inhibits human SRC3 coactivator | HEK293 GAL4-SRC3 luciferase reporter, luminescence | 360,000 tested, 0.17% active | Q9Y6Q9 | inhibition, % at 3.6 µM;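 active = inhibition above a per-campaign cutoff, the mean of all compounds plus 3 SD, cut at about 60% in these data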;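 also: higher means less SRC3-driven luciferase light from the GAL4 reporter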
SRC1 inh: inhibitors of human steroid receptor coactivator 1 (SRC1); HEK293 GAL4-SRC1 luciferase reporter, luminescence; inhibition, % at 3.6 µM; 360,000 tested, 0.12% active;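 active = inhibition above the campaign mean plus 3 SD, with each screening campaign given its own cutoff, cut at about 60% in these data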
COUP-TFII inh: blocks human COUP-TFII nuclear receptor; 370,000 tested, 0.7% active; inhibition, % at 8.6 µM; HEK293T NGFI-A luciferase reporter, luminescence; AID 686940;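 active = inhibition above a per-plate cutoff, mean inhibition of test wells between control levels plus 3 SD, cut at about 38% in these data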;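 also: cells cotransfected with COUP-TFII expression vector driving the NGFI-A reporter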
Target sequence (P24468 whole entry, looked up): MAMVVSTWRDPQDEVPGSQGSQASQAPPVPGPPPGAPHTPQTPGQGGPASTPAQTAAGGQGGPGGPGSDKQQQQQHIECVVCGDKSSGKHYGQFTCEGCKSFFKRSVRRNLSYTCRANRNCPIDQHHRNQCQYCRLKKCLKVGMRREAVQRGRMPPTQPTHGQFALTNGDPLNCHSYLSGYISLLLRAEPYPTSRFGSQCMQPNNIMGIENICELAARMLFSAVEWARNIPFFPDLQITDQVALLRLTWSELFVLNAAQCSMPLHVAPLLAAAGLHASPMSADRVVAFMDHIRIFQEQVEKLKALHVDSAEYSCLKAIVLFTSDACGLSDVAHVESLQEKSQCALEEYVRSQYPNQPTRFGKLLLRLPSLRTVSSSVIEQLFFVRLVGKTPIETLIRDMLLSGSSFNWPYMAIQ
Gli-Sufu block: antagonists of Gli-Sufu signaling; Sufu-KO-LIGHT fibroblasts, Gli luciferase reporter luminescence; inhibition, % at 5 µM; 340,000 tested, 0.74% active; AID 588413;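 active = inhibition above about 55%, limit read from the data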
Gli antag conf: Gli-SUFU antagonism confirmation, single concentration; shares compounds with Gli-Sufu block; Sufu-KO-LIGHT cells, Gli luciferase reporter, luminescence; inhibition, % at 5 µM; 2,500 tested, 40% active; AID 602428;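 active = mean inhibition at 5 µM reaching about 45%, limit read from the data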
Gli cytotox: cytotoxicity counter-screen for Gli-SUFU antagonists | shares compounds with Gli-Sufu block | Sufu-KO-LIGHT cells cytotoxicity, ATP luminescence | cytotoxicity, % at 5 µM | 2,500 tested, 32% active | AID 651994;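 active = mean cytotoxicity at 5 µM above about 25%, limit read from the data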;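 also: cells exposed to compound overnight for roughly 16 to 18 hours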
Wnt3a cs: Wnt3a reporter inhibition counter-screen. 2,500 tested, 20% active. inhibition, % at 6.25 µM. shares compounds with Gli-Sufu block. Wnt-LIGHT cells, Wnt3a-driven luciferase reporter, luminescence. AID 651995;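 active = mean inhibition above about 25%, limit read from the data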
Gal4-VP16 ctr: VP16 inhibition counter-screen for COUP-TFII; shares compounds with COUP-TFII inh; HEK293 Gal4-VP16 luciferase reporter, luminescence; inhibition, % at 8.5 µM; 2,500 tested, 25% active; in the data active = inhibition above about 13%
NR2F2 inh conf: COUP-TFII (NR2F2) inhibition, confirmation assay | shares compounds with COUP-TFII inh | inhibition, % at 8.5 µM | 2,500 tested, 45% active | HEK293 NGFI-A luciferase reporter, luminescence;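 active = mean inhibition over three repeats above a set limit taken from the earlier primary screen, cut at about 38% in these data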
Large screens that a line does not name were inactive (follow-up assays come after a bar, where shown).

Cc1cc(=O)[nH]c(SCC(=O)/C=C2\N(C)c3ccccc3C2(C)C)n1	COUP-TFII inh 42, Gli-Sufu block 68 | Gli antag conf 61 | Gli cytotox inactive | Wnt3a cs 27 | Gal4-VP16 ctr inactive | NR2F2 inh conf inactive
Cc1nn(C(C)C)c(C)c1CN1CCCC(C(=O)c2cccc(OC(C)C)c2)C1 (stereo unspecified)	COUP-TFII inh 37.5, Gli-Sufu block 58.7 | Gli antag conf inactive | Gli cytotox inactive | Wnt3a cs inactive | Gal4-VP16 ctr inactive | NR2F2 inh conf inactive
COC(=O)[C@]12C[C@H](CC(=O)NCCc3ccccc3OC)C(=O)N(Cc3cccc4ccccc34)C1=C[C@H](COCc1ccccc1)O[C@@H]2C	none (no result: NR5A2 inv ag, NCOA3 inh, SRC1 inh, Gli-Sufu block)
CCN(CC)S(=O)(=O)c1ccc(Oc2ccc(S(=O)(=O)N(CC)CC)cc2)cc1	COUP-TFII inh 38, Gli-Sufu block 80 | Gli antag conf 85 | Gli cytotox 45 | Wnt3a cs 29 | Gal4-VP16 ctr inactive | NR2F2 inh conf inactive
COc1cc(C[C@@H]2C(=O)OC[C@H]2Cc2ccc(OC)c(OC)c2)ccc1O	COUP-TFII inh 70, Gli-Sufu block 66 | Gli antag conf 57 | Gli cytotox 32 | Wnt3a cs 32 | Gal4-VP16 ctr inactive | NR2F2 inh conf 57
COc1ccc(-c2cn(-c3ccc(OC)cc3)c3[n+]2-c2ccccc2CC3)cc1	NCOA3 inh 69, COUP-TFII inh 62, Gli-Sufu block 88 | Gli antag conf 91 | Gli cytotox 46 | Wnt3a cs 26 | Gal4-VP16 ctr inactive | NR2F2 inh conf 55
c1ccc(CN2CCC(CNc3ncnc4ccccc34)C2)cc1 (stereo unspecified)	COUP-TFII inh 41 | Gal4-VP16 ctr inactive | NR2F2 inh conf inactive
COc1cc(C#Cc2c(-c3cncn3C)n(C)c3ccc(-c4cnc(OC)nc4)cc23)cc(OC)c1	COUP-TFII inh 45 | Gal4-VP16 ctr inactive | NR2F2 inh conf inactive
COc1ccc(Cn2c(-c3ccc(C)cc3)c[n+]3ccccc23)cc1	NR5A2 inv ag 73, SRC1 inh 61, COUP-TFII inh 52, Gli-Sufu block 85 | Gli antag conf 86 | Gli cytotox 29 | Wnt3a cs 36 | Gal4-VP16 ctr inactive | NR2F2 inh conf 40
COc1ccc(CCc2nnc(CCC(=O)N(C)Cc3ccnc4ccccc34)o2)cc1	COUP-TFII inh 39.8 | Gal4-VP16 ctr inactive | NR2F2 inh conf inactive
COc1ccc(-c2cc(-c3nnc4sc(-c5cccs5)nn34)[nH]n2)cc1	none (no result: NR5A2 inv ag, NCOA3 inh, SRC1 inh, Gli-Sufu block)
O=C(NC1CCCCN(Cc2cccc(Cl)c2)C1=O)c1c(F)cccc1F (stereo unspecified)	none (no result: NR5A2 inv ag, NCOA3 inh, SRC1 inh, Gli-Sufu block)
COc1ccc([C@@]23Oc4cc(OC)cc(OC)c4[C@]2(O)[C@H](O)[C@H](C(=O)N(C)C)[C@H]3c2ccccc2)cc1	NR5A2 inv ag 99.5, NCOA2 inhibitor 71.9, NCOA3 inh 89.5, SRC1 inh 90.3, COUP-TFII inh 87.1, Gli-Sufu block 76.8 | Gal4-VP16 ctr 20.3 | NR2F2 inh conf 73.9
Cc1ccc(CNC(=O)CCS(=O)(=O)Cc2ccc(C)cc2)cc1	none | Gli antag conf inactive | Gli cytotox inactive | Wnt3a cs inactive
CN(CCO)c1ccc2c(c1)Oc1ccccc1CN(Cc1cn(Cc3ccc(C(F)(F)F)cc3)nn1)S2(=O)=O	none (no result: NR5A2 inv ag, NCOA3 inh, SRC1 inh, Gli-Sufu block)
Cc1ccc(S(=O)(=O)NCc2ccncc2)c(C)c1C	COUP-TFII inh 68, Gli-Sufu block 76 | Gli antag conf 74 | Gli cytotox 28 | Wnt3a cs 37 | Gal4-VP16 ctr inactive | NR2F2 inh conf 57
Cc1c(NC(=O)COC(=O)C23CC4CC(CC(O)(C4)C2)C3)c(=O)n(-c2ccccc2)n1C	COUP-TFII inh 45.5 | Gal4-VP16 ctr inactive | NR2F2 inh conf inactive
NC(=O)c1ccsc1NC(=O)COC(=O)Cc1cccc2ccccc12	COUP-TFII inh 53 | Gal4-VP16 ctr inactive | NR2F2 inh conf 39
c1ccc2c(c1)ccc1ccccc12	none
O=C(c1cc2sccc2n1Cc1ccc(F)cc1)N1CCN(c2nc3ccccc3s2)CC1	COUP-TFII inh 56, Gli-Sufu block 64 | Gli antag conf 70 | Gli cytotox 27 | Wnt3a cs inactive | Gal4-VP16 ctr inactive | NR2F2 inh conf inactive
CCOc1ccc(S(=O)(=O)NCc2ccncc2)cc1NC(=O)c1ccccc1	COUP-TFII inh 59, Gli-Sufu block 63 | Gli antag conf 66 | Gli cytotox 28 | Wnt3a cs inactive | Gal4-VP16 ctr inactive | NR2F2 inh conf 54
CCn1c(Cl)c(C=O)s/c1=N\S(=O)(=O)c1ccccc1	COUP-TFII inh 51.3 | Gal4-VP16 ctr 47.6 | NR2F2 inh conf inactive
Cc1cccc(C)c1-n1nnnc1C1(C)Cn2nccc2C(=O)N1Cc1ccc(F)cc1 (stereo unspecified)	none (no result: NR5A2 inv ag, NCOA3 inh, SRC1 inh, Gli-Sufu block)
CCc1c(C)nc2ncnn2c1NCCc1ccc(OC)cc1	COUP-TFII inh 58, Gli-Sufu block 62 | Gli antag conf 61 | Gli cytotox 39 | Wnt3a cs inactive | Gal4-VP16 ctr inactive | NR2F2 inh conf 52
Cc1ccc(CCNC(=O)CCS(=O)(=O)Cc2ccc(C)cc2)cc1	none
CCOC(=O)[C@@]12CCCC=C1N(CCc1ccc(Cl)cc1)C(=O)[C@H]2CC(=O)N1CCN(C(=O)c2ccco2)CC1	COUP-TFII inh 39.0 (no result: NR5A2 inv ag, NCOA3 inh, SRC1 inh, Gli-Sufu block) | Gal4-VP16 ctr inactive | NR2F2 inh conf inactive
O=C(NCCNc1ccnc2cc(Cl)ccc12)c1ccccc1F	COUP-TFII inh 55, Gli-Sufu block 67 | Gli antag conf 50 | Gli cytotox inactive | Wnt3a cs inactive | Gal4-VP16 ctr inactive | NR2F2 inh conf inactive
COc1ccc(-c2noc(CCCC(=O)Nc3ccc(C(N)=O)cc3)n2)cc1	NCOA2 inhibitor 64.7, COUP-TFII inh 54.9 | Gal4-VP16 ctr 39.3 | NR2F2 inh conf inactive
O=S(=O)(c1cc(C(F)(F)F)ccc1Cl)N1CCN(c2ncnc3ccccc23)CC1	COUP-TFII inh 41.5, Gli-Sufu block 61.0 | Gli antag conf 60.8 | Gli cytotox inactive | Wnt3a cs 43.6 | Gal4-VP16 ctr 15.0 | NR2F2 inh conf 60.5
CC1(C)Cc2c(cnn2-c2ccccc2)C(NC(=O)c2ccc[n+]([O-])c2)C1 (stereo unspecified)	none | Gli antag conf inactive | Gli cytotox inactive | Wnt3a cs inactive
Cc1cccc(NS(=O)(=O)c2ccc(NC(=O)N3CCCCC3)cc2)c1	COUP-TFII inh 48 | Gal4-VP16 ctr inactive | NR2F2 inh conf inactive
CCCCNC(=O)OCCCN1CCC2(CCC(c3ccccc3)CC2)C1=O (stereo unspecified)	none (no result: NR5A2 inv ag, NCOA3 inh, SRC1 inh, Gli-Sufu block)
NC(=O)c1cccc(-c2noc(-c3ccccc3F)n2)c1	COUP-TFII inh 58 | Gal4-VP16 ctr 22 | NR2F2 inh conf inactive
O=C(CCc1ccccc1)N[C@H]1[C@H](OC(=O)c2ccco2)CCC[C@@]12C(=O)N(Cc1ccccc1)c1ccccc12	none (no result: NR5A2 inv ag, NCOA3 inh, SRC1 inh, Gli-Sufu block)
CCN(CC)c1nc2ccccc2[nH]c1=O	none
O=C(NCCNc1ccc(Cl)cc1[N+](=O)[O-])c1ccccc1F	none
CCCS(=O)(=O)c1cnc(C2COc3ccccc3O2)nc1N (stereo unspecified)	NCOA2 inhibitor 69.5, COUP-TFII inh 72.0 | Gal4-VP16 ctr 41.9 | NR2F2 inh conf 79.0
